# In PubChem BioAssay (Tox21):
# Inconclusive results are not listed. Values without a mark were called inactive. Activity calls are given as the source filed them. Calls follow the shape of the dose curve; as a rule, active = well fitted inhibition curve with a large enough effect in the signal ratio in the repeat runs (not every such curve was filed as active); inconclusive = weak or mixed curves, or effect the other way; inactive = no such curve, though single readings can be large or run the other way; the % refers to the signal ratio.
# Biological target: Glucocorticoid receptor (Homo sapiens) (UniProt P04150)
# Experiment: qHTS assay to identify small molecule antagonists of the glucocorticoid receptor (GR) signaling pathway (AID 720692)
# Details: GR-bla HeLa, beta-lactamase FRET ratio, dexamethasone-stimulated, 18 h; series mostly up to 58.5 µM; activity change, negative = inhibition: at the top concentration
# Excerpt: U.S. Tox21 Program National Center for Advancing Translational Sciences [NCATS] NIH Chemical Genomics Center [NCGC] U.S. Environmental Protection Agency [EPA] National Institutes of Environmental Health Sciences [NIEHS] National Toxicology Program [NTP] U.S. Food and Drug Administration [FDA] Tox21 Assay Overview: The Glucocorticoid receptor (GR) is one of the members of the nuclear receptor family of ligand-dependent transcription factors. GR plays a critical role in carbohydrate, protein and lipid metabolisms and programmed cell death. CellSensor GR-bla HeLa cell line (Invitrogen) contains a beta-lactamase reporter gene under the control of the glucocorticoid response element stably integrated into HeLa cells, a cervical cancer cell line that expresses glucocorticoid receptor. The activation of the reporter gene under culture conditions can be detected by fluorescence intensity. This cell line has been used to screen the Tox21 10K compound library and to identify the compounds that inhibit the GR signaling.
# Tox21 Assay Protocol Summary: The GR-bla HeLa cells were dispensed at 1500 cells/5 ul/well in 1536-well black wall/clear bottom plates using a Multidrop Combi (ThermoFisher Scientific, Waltham, MA) dispenser. After the assay plates were incubated at a 37 C/5% CO2 incubator for 4 hours, 23 nL of compounds dissolved in DMSO, positive controls or DMSO only was transferred to the assay plate by a pintool station (Kalypsys, San Diego, CA), followed by addition of 1 uL of dexamethasone (5 nM, final concentration in the well). The plates were incubated at 37 C for 18 hours. After 1 uL of LiveBLAzerTM B/G FRET substrate was added using a Flying Reagent Dispenser (Aurora Discovery, San Diego, CA), the plates were incubated at room temperature for 2 hours, and fluorescence intensity was measured by an Envision plate reader (PerkinElmer, Shelton, CT).
# % is scaled to controls: 0 for no effect and ±100 for the full control effect.
# Chain of Glucocorticoid receptor (Homo sapiens) (P04150 whole entry, looked up): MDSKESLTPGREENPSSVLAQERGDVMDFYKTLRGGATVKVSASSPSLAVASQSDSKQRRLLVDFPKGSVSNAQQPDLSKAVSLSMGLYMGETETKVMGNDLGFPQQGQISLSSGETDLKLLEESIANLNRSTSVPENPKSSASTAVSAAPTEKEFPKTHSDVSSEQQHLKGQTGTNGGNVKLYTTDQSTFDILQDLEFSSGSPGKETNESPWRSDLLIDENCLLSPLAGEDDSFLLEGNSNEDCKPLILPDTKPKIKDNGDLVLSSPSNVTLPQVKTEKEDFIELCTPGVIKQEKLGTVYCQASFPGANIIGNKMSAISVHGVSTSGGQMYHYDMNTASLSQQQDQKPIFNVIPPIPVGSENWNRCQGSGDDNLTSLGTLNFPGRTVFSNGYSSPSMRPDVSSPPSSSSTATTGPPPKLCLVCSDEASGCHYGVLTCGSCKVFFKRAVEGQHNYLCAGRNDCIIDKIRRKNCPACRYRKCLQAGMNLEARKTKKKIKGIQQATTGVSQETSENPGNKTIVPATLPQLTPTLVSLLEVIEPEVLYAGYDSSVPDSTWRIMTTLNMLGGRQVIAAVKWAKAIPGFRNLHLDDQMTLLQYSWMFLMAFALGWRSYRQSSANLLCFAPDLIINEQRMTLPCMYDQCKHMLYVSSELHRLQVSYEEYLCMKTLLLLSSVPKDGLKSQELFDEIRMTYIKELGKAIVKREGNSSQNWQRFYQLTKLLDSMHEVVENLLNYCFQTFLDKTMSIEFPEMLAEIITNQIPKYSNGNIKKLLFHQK
Compound,"activity change, negative = inhibition",outcome
C=CCCCCCCCCCCCC,-4.68%,
CC(C)N(c1ccccc1)C(C)C,9.88%,
CCCCNc1ccc(C(=O)OCCN(C)C)cc1,4.13% [at 27 µM],
CN(C)C(=O)CNC(=O)Cc1ccccc1,-1.62%,
O=C1c2ccccc2C(=O)N1CCl,-1.28%,
O=P(O)(O)OP(=O)(O)O,-1.6%,
C[C@H](N)[C@H](O)c1cccc(O)c1,5.8% [at 27 µM],
C[Si](C)(C)C,1.59%,
CCCCCCOC(=O)CC,-0.44%,
Cc1cccc(C)c1NC(=O)c1ccccc1C(=O)O,-5.03%,
Cc1ccc(C=O)cc1C,-0.34%,
C[Si](C)=O,3.35% [at 7.04 µM],
COc1cc(C(=S)N2CCOCC2)cc(OC)c1OC,-3.68%,
CC(=O)N[C@@H](CCC(=O)O)C(=O)O,6.18%,
CC(CC=O)CCCC(C)(C)O (stereo not given),20.6%,
CC[C@H](C)C(=O)O[C@H]1C[C@H](O)C=C2C=C[C@H](C)[C@H](CC[C@@H](O)C[C@@H](O)CC(=O)O)[C@H]21,,inactive
O=C(O)c1cc(Br)c(O)c(Br)c1,9.35%,
CCCCCCCCCC(C)=O,0.567% [at 78.9 µM],
Cc1cc(Cl)c(C)cc1Cl,-1.73%,
CC(C)=CCOC(=O)c1ccccc1,19.4%,

Compound,"activity change, negative = inhibition",outcome
CCOCCOCCOCC,8.65%,
O=C(CCNNC(=O)c1ccncc1)NCc1ccccc1,-0.443%,
C=C(C)C(=O)OCCN(CC)CC,-2%,
C=COCCOCCOCCOC=C,7.2%,
O=C1c2ccccc2C(=O)c2cc(S(=O)(=O)O)ccc21,-4.96% [at 78.9 µM],
Cc1ccc(S(=O)(=O)O)c(C)c1,8.6%,
COc1ccc2c(c1OC)C(=O)O[C@@H]2[C@H]1c2c(cc3c(c2OC)OCO3)CCN1C,8.58%,
CCCCOCCOC(=O)COc1nc(Cl)c(Cl)cc1Cl,2.27%,
CCOC(=O)CC(=O)c1ccccc1,0.0567%,
Cc1ccccc1OCC(O)CO (stereo not given),0.106%,
CNS(=O)(=O)CCc1ccc2[nH]cc(C3CCN(C)CC3)c2c1,-5.63%,
O=C(OCC1(COC(=O)c2cccnc2)CCCC(COC(=O)c2cccnc2)(COC(=O)c2cccnc2)C1O)c1cccnc1,4.26%,
CCCCOC(=O)c1ccccc1,0.935%,
O=Cc1ccc(Cl)c(Cl)c1,-0.236% [at 78.9 µM],
OC[C@H](Cc1cccc(O)c1)[C@H](CO)Cc1cccc(O)c1,-4.93% [at 78.9 µM],
O=C(OCC(COC(=O)c1cccnc1)(COC(=O)c1cccnc1)COC(=O)c1cccnc1)c1cccnc1,-10.5%,
O=C1c2cccc3c2[C@H](CCC3)CN1[C@@H]1CN2CCC1CC2,-22.4%,
CN(C)CCOCCO,4.2%,
C=C(C)C(=O)OCCOP(=O)(O)OCCOC(=O)C(=C)C,-1.25%,
CCc1ccc(C=O)cc1,11.2%,
